Screen size: about 48,000 compounds; about 13,000 (27%) showed an effect of 50% or more. The list shows a part of the results.

The test deals with Wolbachia pipientis. The test is described as follows: Anti-Wolbachia Cell-Based Screen. The class given is functional. Further details: scale not given: in the data most compounds retested in dose-response had high values. To be noted: 5 µM.
As for `COCc1ccc(C(=O)N2CC[C@@](O)(COC)C(C)(C)C2)o1`, the “Percent Effect” value is reported as 3.183%.

For `NC(=O)NCC1CCCCN1C(=O)c1ccc(Br)s1` (configuration not stated), the “Percent Effect” value was 13.78%. Regarding `Cc1nc(C)c(C(=O)N2CCCC2(C)C(=O)NC2CCCC2)o1` (configuration not stated), the “Percent Effect” value came to 148.2%. Regarding `CCCNC(=O)N1CCc2ccc(S(=O)(=O)N3CCN(C)CC3)cc2C1`, the “Percent Effect” value is -8.252%. Under `Cn1cnc2c1CCN(Cc1nc(COc3ccc(F)cc3)no1)C2` stands 1.894%. Then `O=C([C@@H]1COC[C@H]2CN(CC3CCCC3)C[C@H]21)N1CCOCC1`, with -6.22%; and `Cc1oncc1C(=O)NCC(c1ccccc1Cl)N1CCOCC1` (configuration not stated), with 10.8%; and `CCNC(=O)C(C)NC(=O)Nc1ccccc1Cl` (configuration not stated), with -14.58%. In the case of `Cc1cc(-c2nn3c(C4CCC4)nnc3s2)on1`, the “Percent Effect” value stood at 155.9%. Then `CCCn1nc(C(=O)NCc2nnc3n2CCC3)ccc1=O`, with 10.17%; and `CCCC(=O)NC(Cc1ccc(C)cc1)c1ccccn1` (configuration not stated), with -7.589%. For the molecule `O=C(Nc1nc[nH]n1)c1cc(-c2ccc(F)cc2)n[nH]1`, the “Percent Effect” value was 175.6%. `CCC(C)N(Cc1sccc1C)C(=O)c1cc(N)ccn1` (configuration not stated): the “Percent Effect” value is on record as 107.3%. As for `CCn1cc(N2Cc3nc(N)ncc3C2=O)cn1`, the “Percent Effect” value is recorded as 3.471%. Consider `CCCN(CC)Cc1ccc(C(=O)NCC2COCCO2)c(=O)[nH]1` (configuration not stated), for which the “Percent Effect” value is listed as -4.085%. Take `Cc1c(CNS(=O)(=O)c2cccc(COC(C)C)c2)cnn1C`: the “Percent Effect” value is reported as -15.21%. `CNc1ccnc(N2CCCC(C(=O)c3ccccn3)C2)n1` (configuration not stated): the “Percent Effect” value is listed as -24.75%. Turning to `CC(C)(C)C(=O)N1CCCN(c2ncnc3nc(N)ccc23)CC1`, the “Percent Effect” value is listed as 6.072%. Turning to `CCOc1cccc(CNC(=O)C(C)(C)C#N)c1OC(F)F`, the “Percent Effect” value is reported as -15.69%.

With `CCc1ccccc1OC1CN(C(=O)CN(C)Cc2ccncc2)C1`, the “Percent Effect” value worked out at 0.8406%. Then `CC1CCc2nc(NC(=O)CN(C)C(=O)c3ccco3)sc2C1` (configuration not stated), with 6.016%. As to `CSc1nccn1-c1cccc(C(=O)NCc2nnc(C)n2C)c1`, the “Percent Effect” value amounted to 4.938%.

As to `N#Cc1cccc(N2CCCC3(C2)CN(c2nncs2)CCO3)c1` (configuration not stated), the “Percent Effect” value is on record as -22.42%. As for `CCN(Cc1ccncc1)C1CCCN(Cc2ccc(F)cc2OC)C1` (configuration not stated), the “Percent Effect” value is given as -6.511%. Consider `Cc1noc(C2CCC3(CCN(C(=O)C4CCOCC4)CC3)O2)n1` (configuration not stated), for which the “Percent Effect” value turned out to be 108.6%. Regarding `Cc1cc(N(Cc2ccccn2)C2CC2)n2nc(C(F)(F)F)nc2n1`, the “Percent Effect” value is 23.9%. Under `CCN(Cc1nccs1)Cc1cc(Cl)ccc1OC` stands -0.3926%.

These data come from ChEMBL document CHEMBL3988442, “University of Dundee, Small-Polar-MMV Screening Library” (2021).
